Six1-Eya2 blk – qHTS Assay for Inhibitors of the Six1/Eya2 Interaction; AlphaScreen GST-Six1/His-Eya2 binding, biochemical; hits give low values; actives 0.56% (n = 360,000); activity change, % (no concentration beside the values); Homeobox protein SIX1 (Homo sapiens) + Protein phosphatase EYA2 (Homo sapiens), …; in the data active = activity change below about -65%; inconclusive = mostly about -30% to -63%; note: % is set by controls: 0 for no effect and ±100 for the full control effect
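AlphaScreen luminescence read after one hour at 37 °C in darkness. Pin-transferred compounds met GST-Six1 and His-Eya2 protein (5X stock 250 nM/500 nM) plus glutathione donor and Ni-chelate acceptor beads (5X, 50 ug/mL).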
CtBP-E1A blk – qHTS Assay for Inhibitors of the CtBP/E1A Interaction; CtBP / adenovirus E1A interaction (AlphaScreen); AlphaScreen GST-E1A/His-CtBP binding, 1536-well; hits give low values; activity change, % (test concentration not listed); actives 0.49% (n = 340,000); in the data active = activity change below about -65%; inconclusive = mostly about -30% to -63%; note: % is set by controls: 0 for no effect and ±100 for the full control effect
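Steps: dispense buffer (Tris pH 8.0, NaCl 300 mM, TCEP 1 mM, BSA, Tween 20); add 5X protein mix (GST-E1A, His-CtBP, 125 nM each); pin 23 nL compound; 2 h at 37 °C, dark; add 5X beads (50 ug/mL); 1 h; read.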
CBFb-RUNX1 inh – qHTS Assay for Compounds Blocking the Interaction Between CBF-beta and RUNX1 for the Treatment of Acute Myeloid Leukemia | Runt-related transcription factor 1 (Homo sapiens) + Core-binding factor subunit beta … | AlphaScreen CBFb-His/RUNX1-biotin binding, biochemical | Potency, µM (doses to about 59.8 µM), inactives show at the top dose activity, negative = inhibition, most hits filed as inhibitors | 230,000 tested, under 10 active; note: % of control where 0% means no effect
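Room-temperature protein-protein interaction test with 30 nM each of His-tagged CBF-beta and biotinylated RUNX1, 15 min with compound, then 90 min with nickel plus streptavidin beads. Signal read in AlphaScreen mode.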
MBNL1-CUG inh – qHTS Assay for Inhibitors of MBNL1-poly(CUG) RNA binding | Muscleblind-like protein 1 (Homo sapiens), Q9NR56 | TR-FRET MBNL1-His/biotin-(CUG)12 binding, 665/545 ratio | Potency, µM (titrated, usually from 57.5 µM), inactives show top-dose activity change, negative = inhibition, usual class: inhibitors | actives 0.036% (n = 280,000) | AID 2675, 2010; active = well fitted inhibition curve with a large enough effect in the signal ratio, with a control signal flat, not every such curve was filed as active; inconclusive = small, poorly fitted or top-dose-only effect, or effect the other way, or a change in a side signal; inactive = no such curve, though single readings can be large or run the other way; the % refers to the signal ratio; note: potency is the fitted concentration of half-maximal effect; % is set by controls: 0 for no effect and ±100 for the full control effect
Target sequence (Q9NR56 whole entry, looked up): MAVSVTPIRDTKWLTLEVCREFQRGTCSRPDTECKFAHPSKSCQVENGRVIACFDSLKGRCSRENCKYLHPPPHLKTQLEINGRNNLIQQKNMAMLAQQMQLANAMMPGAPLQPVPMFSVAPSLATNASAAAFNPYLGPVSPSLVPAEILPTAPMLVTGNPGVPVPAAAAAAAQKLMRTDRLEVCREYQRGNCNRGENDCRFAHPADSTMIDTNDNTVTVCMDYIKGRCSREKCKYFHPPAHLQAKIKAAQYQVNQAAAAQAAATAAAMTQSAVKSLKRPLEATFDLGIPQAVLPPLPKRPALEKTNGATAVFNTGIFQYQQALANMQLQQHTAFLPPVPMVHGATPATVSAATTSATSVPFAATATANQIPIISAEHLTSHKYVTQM
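TR-FRET readout: Ex 340 nm, 665/545 nm emission ratio, normalized to buffer-only (basal) and MBNL1-(CUG)12 controls. Complex of MBNL1-His with Biotin-(CUG)12, compounds 92 nM–58 uM, incubated 60 min at room temperature.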
Gal4-VP16 FLuc – VP16 counterscreen qHTS for inhibitors of ROR gamma transcriptional activity | Drosophila S2 Gal4-VP16 UAS-luciferase, luminescence, 20 h | Potency, µM (titrated, usually from 53.6 µM), for inactives: at the top dose activity, negative = inhibition, hits mostly inhibitors | actives 3.5% (n = 310,000) | AID 2546, 2010;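 note: Gal4-VP16 expression switched on by copper sulfate through the metallothionein promoter; potency is the fitted concentration of half-maximal effect; % is set by controls: 0 for no effect and ±100 for the full control effect; nearly all actives have a fitted effect of over 50% in size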
RORgamma inh – qHTS for inhibitors of ROR gamma transcriptional activity; actives 5.4% (n = 310,000); Drosophila S2 Gal4-RORgamma UAS-luciferase reporter, 20 h; Potency, µM (series often up to 53.6 µM), inactives show at the highest dose activity change, negative = inhibition, most hits filed as inhibitors; note: potency is the fitted concentration of half-maximal effect; % is set by controls: 0 for no effect and ±100 for the full control effect; nearly all actives have a fitted effect of over 60% in size
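Luminescence from a UAS-regulated Photinus luciferase reporter in stably transfected Drosophila Schneider cells is measured; decreased signal marks ROR gamma inhibition. Fusion expression is induced by 700 uM copper sulfate for 20 hr.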
Starred values were filed as active, the others as inactive; u = inconclusive; x = not tested or not shown; [ ] = another dose, or the depositor's remark. Rows were chosen to be rich in hits. Some 5.5% of all compounds tested hit in one or more screens of this group. Unless noted, calls come from the whole dose curve; as a rule, active = well fitted curve in the direction sought with a large enough effect; inconclusive = small, poorly fitted or top-dose-only effect, or another doubt; inactive = no such curve, though single readings can be large; an effect the other way counts as inactive or inconclusive.

SMILES	Six1-Eya2 blk	CtBP-E1A blk	CBFb-RUNX1 inh	MBNL1-CUG inh	Gal4-VP16 FLuc	RORgamma inh
COc1ccc(OC)c(NC(=O)C(=O)NNC(=O)C23CC4CC(CC(C4)C2)C3)c1	-2	4	-2%	1%	u	2.5µM*
O=C(Nc1ncc(Br)s1)C(Cc1ccccc1)n1cccc1 (stereo unspecified)	-18	4	-14%	-14%	u	13µM*
Cc1ccc(NC(=O)CSc2nnc(NC(=O)c3ccc(S(=O)(=O)N4CCOCC4)cc3)s2)cc1	0	1	-4%	-9%	32µM*	-103%
CCCc1c(C(=O)N/N=C/c2cccnc2)nnn1-c1nonc1N	4	6	x	8%	-6%	33%
Cc1cc(C)nc(SCC(=O)O)n1	5	10	-4%	-5%	-8%	-21%
O=C(COC(=O)c1ccccc1Br)NC(=O)NCc1ccccc1	-1	-2	x	x	x	x
COc1ccc(CCC(=O)NNC(=S)NCc2ccc(F)cc2)cc1	2	10	1%	-1%	-19%	7.9µM*
CCOC(=O)[C@@H]1[C@H]2COc3ccc(Br)cc3[C@@H]2N2C(=O)N(c3cccc(F)c3)C(=O)[C@@]12C	-3	x	x	-14%	4%	18µM*
COc1ccccc1NC(=S)NCCC(c1ccccc1)c1ccccc1	-9	x	-20%	x	u	11µM*
COc1cc(NC(=S)N(C)C)c(OC)cc1Cl	0	2	6%	-4%	-6%	-5%
O=C(C(=O)c1cc(Br)ccc1O)c1cc(Br)ccc1O	-13	-21	x	x	x	x
CC(C)C1Cc2c(sc(NC(=S)NC(=O)c3ccccc3)c2C#N)CO1 (stereo unspecified)	-7	x	-2%	1%	u	5.6µM*
OCCCNC(=S)NC1CCCC1	7	2	8%	-6%	-3%	-6%
S=C1NC2=C(CCC/C2=C\c2ccccc2)C(c2ccccc2)N1 (stereo unspecified)	-12	-13	-12%	18%	8.9µM*	3.5µM*
CCC(C)c1ccc(OCCn2cc(/C=N/NC(=O)CSc3nnc(C)s3)c3ccccc32)cc1 (stereo unspecified)	-18	-16	-4%	5%	22µM*	u
Cc1ccc(C)c(-n2c(-c3csc(C)c3)n[nH]c2=S)c1	-1	-4	-1%	1%	5.6µM*	3.2µM*
CCC(=O)NCCCC[C@H](NC(=O)OCc1ccccc1)C(=O)Nc1ccc2c(C)cc(=O)oc2c1	x	x	6%	x	13%	-13%
Cc1ccc(-n2cc(-c3ccccc3)c3c(NN4CCOCC4)ncnc32)cc1	-3	23	3%	u	u	u
N#C/C(=C(/O)COC(=O)CCc1ccc(S(=O)(=O)N2CCOCC2)cc1)c1nc2ccccc2[nH]1	-23	-11	-14%	-7%	20µM*	8.9µM*
CSc1nc2oc3c(c2c2nncn12)CC(C)(C)SC3	-12	-14	-28%	18%	13µM*	-99%
CCC(Sc1nc(-c2ccccc2)c(-c2ccccc2)[nH]1)C(=O)O (stereo unspecified)	0	-5	x	-6%	-3%	18%
CC(=O)NCCNc1ncncc1-c1ccccc1CN(C)C	x	x	x	x	-1%	-24%
Cc1ccc(NC(=S)N2CCc3[nH]c4ccccc4c3C2)cc1	u	-2	-13%	6%	-8%	6.3µM*
CCOc1ccc(C(=O)CCC(=O)NN2CCCCC2)cc1	-1	3	x	x	x	x
O=C(N/N=C/c1ccc(Cl)cc1)c1ccc2c(c1)OCO2	12	-14	x	3%	6%	-16%
SMILES	Six1-Eya2 blk	CtBP-E1A blk	CBFb-RUNX1 inh	MBNL1-CUG inh	Gal4-VP16 FLuc	RORgamma inh
COc1ccc(/C=N/NC(=O)c2ccoc2C)cc1COc1ccc(Cl)cc1	-3	-3	-10%	-11%	13µM*	7.1µM*
C=CCOc1ccc(C2/C(=C(/O)c3ccc(OC)cc3)C(=O)C(=O)N2CCN2CCNCC2)cc1 (stereo unspecified)	0	5	x	11%	5%	5%
COc1ccccc1C(=O)N/N=C1/NC(=O)CC(C(=O)Nc2ccccc2)S1 (stereo unspecified)	7	-3	6%	-3%	4%	-11%
O=C(Nc1ccccc1)O/N=C/c1ccc(F)cc1	13	x	x	-3%	u	10µM*
O=c1cc(-c2ccccc2)n(S(=O)(=O)c2ccccc2)o1	4	-3	0%	2%	0%	0%
O=C(Cn1nc2ccccc2n1)N/N=C/c1cc([N+](=O)[O-])ccc1O	u	x	-3%	u	1.4µM*	u
Cc1cnc(NC(=O)CSc2nnc(Cc3ccccc3)o2)s1	-2	-1	2%	3%	4%	10µM*
O=C(CC(C(=O)O)c1ccc(Cl)cc1)c1ccccc1 (stereo unspecified)	8	3	-1%	x	-6%	20%
COc1ccc(C(=O)CSc2nc(C)cc(=O)[nH]2)cc1	4	5	-2%	-3%	x	-40%[0.365 µM]
O=C(NCc1ccco1)c1ccc2c(=O)n(-c3ccccc3)c(=S)[nH]c2c1	2	5	1%	13%	-5%	-15%
CCc1cccc(C)c1NC(=O)Cn1nc(C)n2cccc2c1=O	-1	1	x	2%	0%	-4%
C[C@@H]1C=C[C@](Cc2ccccc2)(C(=O)NCCN2CCOCC2)N1C(=O)c1ccccc1	x	x	13%	x	-2%	-18%
Cc1ccc(C(=O)Nc2nc(-c3ccccc3)c(-c3ccccc3)o2)cc1	-13	0	-7%	3%	5.6µM*	5µM*
COc1cccc(N2CCN(C(=O)c3ccc4nc(N5CCC(C)CC5)sc4c3)CC2)c1	x	x	-2%	-9%	-20%	13µM*
COc1cc(/C=N/NC(=S)Nc2cccc(C(=O)O)c2)cc(OC)c1OC	-22	-23	-3%	11%	u	u
COc1cc(/C=N/NC(=S)NCCN2CCOCC2)cc(OC)c1O	-10	-9	-16%	x	u	u
Cc1cc(C)nc(Nc2nc(C(N)c3ccccc3)cs2)n1 (stereo unspecified)	-69*	-67*	x	x	x	x
CCOc1ccccc1NC(=O)COC(=O)c1c[nH]c2ccccc12	-2	-16	x	x	x	x
